Among the data in PubChem BioAssay AID2314 (National Center for Advancing Translational Sciences (NCATS), 2010) are max response values, retold here.

SMILES strings stand for the structures. Values joined by “and” are separate entries in the source; they are usually repeats but may differ in a detail not shown here. Identical values can stand only once. Out of some 300,000 compounds screened, about 37,000 (12%) were called active. No stated cut-off is given here; in the data, active means max response mostly above about 13% (no sharp cut-off); inactive means mostly below about 14%. The full list was thinned out, with actives kept by preference.

This test is described as follows: Cycloheximide Counterscreen for Small Molecule Inhibitors of Shiga Toxin. Further: read at 38.3 µM for the half of the compounds with a filed dose; 0% is about no effect. Conditions: cell reporter, cycloheximide protein synthesis inhibition counterscreen; active compounds read high.
For `O=C(Nc1ccc(F)cc1)C1CCN(C(=O)c2ccc([N+](=O)[O-])cc2)CC1`, the max response is 3.26% (inactive). With `O=C(CN1CCOCC1)Nc1c(Cl)cc(Cl)cc1Cl` the figure was -2.9% (inactive); with `COc1ccc(C2=NN(C(=O)c3ccccc3C(=O)O)C(c3ccccc3O)C2)cc1` (stereo unspecified), 40.6% (active); with `COc1ccccc1CNS(=O)(=O)CC12CCC(CC1=O)C2(C)C` (stereo unspecified), -1.52% (inactive).

As to `COc1ccccc1NC(=S)N1CCN(C(c2ccccc2)c2ccccc2)CC1`, the max response was -1.77% (inactive). The result for `Cc1cccn2c(=O)c3cc(C(=O)NCC4CCCO4)c(=N)n(Cc4ccc(F)cc4)c3nc12` (stereo unspecified) reads -1.9% (inactive).

Consider `CN(CCc1ccccn1)C1CCCN(S(=O)(=O)c2ccccc2Cl)C1` (stereo unspecified), for which the max response was -3.81% (inactive).

With `O=C(O)CSc1c2c(nc3cc(C(=O)Nc4cccc(C(F)(F)F)c4)ccc13)CCCC2`, the max response was -2.41% (inactive).

As to `COc1ccc(C(=O)CC(=O)c2ccc(C)cc2)c(O)c1`, the max response was 20% (active). The result for `COc1ccccc1N=C(C)C1=C(O)COC1=O` reads -3.1% (inactive); that for `CC(C)(C)c1ccccc1NC(=O)CN1C(=O)NC2(CCCC2)C1=O`, -4.11% (inactive); that for `O=C(Nc1ccc(S(=O)(=O)Nc2ccccn2)cc1)c1ccccc1`, -3.7% (inactive). For `CCOC(=O)c1cnc(SCC(=O)Nc2ccccc2C(=O)OC)nc1N`, the max response was -1.91% (inactive). As for `CCOCCCNC(=O)C(NC(=O)CNC(=O)c1ccccc1)c1ccc(OC)cc1` (stereo unspecified), the max response was -3.78% (inactive). The result for `COc1ccc2oc(=O)c(C(=O)N3CCCc4ccccc43)cc2c1` reads 0.681% (inactive); that for `NC(=O)Nc1cccc(C(F)(F)F)c1`, 0.977% (inactive).

Regarding `Cc1ccc(N2CC(C(=O)Nc3ccc(S(=O)(=O)N4CCCC4)cc3)CC2=O)cc1C` (stereo unspecified), the max response was -2.43% (inactive).

As to `Cc1cc(C)n(CCNS(=O)(=O)c2ccc(Cl)cc2)n1`, the max response is -1.13% (inactive). With `O=C(Nc1cccc(-c2cccc(Cl)c2)c1)C1CCN(C2CCC2)CC1` the figure was -5.18% (inactive); with `Cc1snc(SCc2c(F)cccc2Cl)c1C#N`, -2.84% (inactive); with `CCCCCCNS(=O)(=O)c1ccccc1Br`, -2.52% (inactive) and 6.23% (inactive). The result for `CCn1ccnc1CN(C)C(=O)c1ccc2nc(Cc3ccc(OC)cc3)oc2c1` reads -0.601% (inactive); that for `CCOc1ccc(C2/C(=C(/O)c3ccc4c(c3)CC(C)O4)C(=O)C(=O)N2CCCn2ccnc2)cc1` (stereo unspecified), 0.806% (inactive).

Consider `CN1CCN(c2ccc(NC(=O)c3ccc4c(c3)[nH]c(=O)n4Cc3ccc(F)cc3)cc2)CC1`, for which the max response is -2.44% (inactive). The result for `Cn1c(=O)c2c(nc(N3CCCCCC3)n2CC(=O)c2ccc(Br)cc2)n(C)c1=O` reads 4.19% (inactive). Take `CCOc1nc(-c2ccc(OC)cc2)ccc1-c1noc(-c2cc(OC)c(OC)c(OC)c2)n1`: the max response is 8.08% (inactive). `CC(CC(=O)N1CCN(S(=O)(=O)c2ccccc2)CC1)n1cncn1` (stereo unspecified): the max response was -1.89% (inactive).

With `CCCCOc1ccc(N(CC(=O)NCC2CCCO2)C(=O)CCC(=O)Nc2cc(C)ccn2)cc1` (stereo unspecified), the max response is -1.91% (inactive). With `CCCN1CCn2c3c(c4cc(Br)ccc42)CCCC31` (stereo unspecified) the figure was 25.3% (active). As to `CN1CCN(/N=C/c2ccc(-c3ccc([N+](=O)[O-])cc3)o2)CC1`, the max response was 31.4% (active). With `CCCc1nc2c(c(=O)c3ccccc3n2C)c(=O)n1-c1cc(C)cc(C)c1` the figure was -0.943% (inactive); with `CCCc1c(C(=O)Nc2ccc(F)cc2)cnn1-c1ccccc1`, 33.4% (active); with `CCN(CC)P(=O)(Nc1ccc(SC(F)F)cc1)c1ccc(N(C)C)cc1NC(=O)c1ccco1` (stereo unspecified), 11.5% (inactive). With `Cc1cccc(NS(=O)(=O)c2ccc(-c3cnc(C4CC4)o3)cc2)c1`, the max response was -3% (inactive). The result for `Cc1n[nH]c(=O)nc1N/N=C/c1cccs1` reads 25.7% (active).

For the compound `O=C(c1cc2c(s1)CCC2)N1CCN(c2ccccc2)CC1`, the max response is 35.8% (active). With `COC(=O)c1cc(OC)c(OC)cc1NC(=O)CSc1ccc(C)cc1` the figure was -2.51% (inactive); with `O=C1N/C(=C/c2cccn2-c2ccccc2)C(=O)N1c1cccc(Cl)c1`, 34.8% (active).

`Cc1ccc(NC(=O)/C(=C/c2ccc([N+](=O)[O-])cc2)NC(=O)c2ccccc2)cc1`: the max response is -3.41% (inactive).

Regarding `CN1/C(=C\C(=O)c2oc3ccccc3c2N)C(C)(C)c2ccccc21`, the max response is 5.01% (inactive).

Take `CCn1c(SCC(=O)Nc2ccc3c(c2)OCCO3)nc2c(c1=O)SC(C)C2` (stereo unspecified): the max response was -2.67% (inactive). As to `O=C(CSc1nc2ccccc2o1)N/N=C/c1ccccc1C(=O)O`, the max response is 13.7% (active).

Consider `Cc1ccc(CSc2nnc(-c3cnccn3)n2C)cc1`, for which the max response was 10.9% (active). The result for `CN(CC(=O)Nc1ccccc1F)CC(=O)Nc1ccccc1Br` reads 27.5% (inactive); that for `CCc1ccccc1NC(=O)NCCN1CCCCC1`, -2.65% (inactive). For `Cc1cccc(N2C(=O)C3C(c4ccccc4)OC4(C(=O)c5ccccc5C4=O)C3C2=O)c1` (stereo unspecified), the max response is 7.54% (inactive). With `O=C(c1cc(COc2ccc(F)c(F)c2)on1)N1CCOCC1` the figure was 42.1% (active). The result for `COc1ccc(Nc2nc(=O)[nH]nc2C)cc1` reads -2.63% (inactive). On to `COc1ccc(Oc2c(Cl)cnn(-c3ccccc3)c2=O)cc1`, for which the max response is -1.92% (inactive).

As to `O=C(c1ccco1)N1CCN(C(=S)Nc2cc(F)cc(F)c2)CC1`, the max response is -0.627% (inactive). With `NC(=S)N/N=C/c1ccc([N+](=O)[O-])cc1` the figure was 2.05% (inactive); with `COc1cc2c(cc1OC)C(C(=O)NCc1ccco1)C1c3ccccc3CCN1C2=O` (stereo unspecified), -2.13% (inactive). With `CCOc1ccc(Br)cc1S(=O)(=O)Nc1ccc(C(=O)OC(C)C(=O)N(C)c2ccccc2)cc1` (stereo unspecified) the figure was 0.522% (inactive).

Take `CCOC(=O)c1sc(NC(=O)CSc2n[nH]c(CC)n2)nc1C`: the max response is 0.587% (inactive).

As for `CC(=O)Nc1nc(N(C)C)nc(N(C)C)n1`, the max response is 26.5% (active). With `Cc1cccc(N(C(=O)Cn2nnc(-c3ccc(C)o3)n2)C(C(=O)NC2CCCC2)c2ccncc2)c1` (stereo unspecified) the figure was 1.36% (inactive); with `COc1cc(CN2CC(C)CC(C)C2)cc([N+](=O)[O-])c1O` (stereo unspecified), -0.873% (inactive). With `CCOC(=O)c1c(CC(C)C)csc1/N=C/C1=C(O)CCCC1=O` the figure was -1.4% (inactive); with `O=C(Nc1cccc([N+](=O)[O-])c1)c1ccc2c(c1)OCO2`, 36.2% (active); with `O=C(c1c(Cl)nc2sccn12)N1CCCc2ccccc21`, 11.5% (inactive). The result for `Cn1ccc(NC(=O)Nc2ccc(Cl)cc2)n1` reads 36.8% (active); that for `Cc1cccc(-n2cnc(C(=O)Nc3cccnc3)c2)n1`, 25.5% (active). Turning to `Cc1ccccc1CSc1nnc(CCCCCNC(=O)OC(C)(C)C)o1`, the max response was -1.71% (inactive). With `COc1ccc(NC(=O)NCc2ccc3c(c2)OCO3)c(OC)c1` the figure was -2.52% (inactive). The result for `COc1ccc(C(=O)NCC(=O)N/N=C/c2ccc([N+](=O)[O-])o2)cc1OC` reads 8.64% (inactive).

In the case of `COc1cnc(SCc2ccc(Cl)c(Cl)c2)nc1Cl`, the max response is 2.3% (inactive). With `COC(=O)CCC(=O)N1CCCC(CO)(Cc2ccccc2)C1` (stereo unspecified) the figure was 32.1% (active); with `CC1CCN(C(=O)c2cc3nc(C4CC4)cc(C(F)(F)F)n3n2)CC1`, 1.99% (inactive). The result for `Cc1ccc(CNC(=O)CSc2nnc3c(n2)[nH]c2ccc(F)cc23)cc1` reads -7.47% (inactive). The result for `COc1ccc(N2CCN(C(=O)c3ccc4c(Cl)c5c(nc4c3)CCCC5)CC2)cc1` reads -3.2% (inactive); that for `COc1cc(Br)c(-c2sc(Nc3ccccc3)n[n+]2-c2ccccc2)cc1OC`, 1.49% (inactive); that for `O=C(CCC(=O)Nc1ccccc1)N/N=C/c1ccccc1F`, 25.1% (active).

With `Cc1ccc(N(C(=O)Cc2cccs2)C(C(=O)NCC2CCCO2)c2ccncc2)cc1` (stereo unspecified), the max response is 30.3% (active). As to `Cc1ccc(C(=O)Nc2c(C#N)c(C)c(C)n2Cc2ccccc2)cc1`, the max response was -2.66% (inactive).

Take `Cc1cc(C(=O)CSc2nc(N)cc(=O)[nH]2)c(C)n1-c1cccc(F)c1`: the max response was 7.82% (inactive).

Turning to `NC(=O)CC(NC(=O)Cc1cccc2ccccc12)c1ccc(NCc2cc(F)ccc2F)c([N+](=O)[O-])c1` (stereo unspecified), the max response was -1.72% (inactive). The result for `C#CCNC(=O)C1=C[C@@H](c2ccccc2)[C@H](CCCO)[C@@H](OCC)O1` reads 0.207% (inactive); that for `CC(=O)c1ccc2c(ccc3ccccc32)c1`, 67.2% (active). The result for `CC(C)(C)c1ccc(C(CC(=O)O)NS(=O)(=O)Cc2ccccc2)cc1` (stereo unspecified) reads -5.97% (inactive); that for `CC(Oc1ccc(Br)cc1Br)C(=O)NC1CCCC1` (stereo unspecified), -1.67% (inactive). With `O=C(Oc1cccc(NC2=NS(=O)(=O)c3ccccc32)c1)c1ccncc1` the figure was -1.79% (inactive); with `Cc1ccccc1C(=O)N1CCN(c2ccc(NC(=O)c3cccs3)cc2)CC1`, -1.82% (inactive); with `O=C(NCCCN1CCCCC1)C1CC(=O)N(CCc2ccccc2)C1` (stereo unspecified), 3.29% (inactive). In the case of `COc1ccc([N+](=O)[O-])cc1NC(=O)C(C)OC(=O)C1c2ccccc2Oc2ccccc21` (stereo unspecified), the max response is -1.06% (inactive). The result for `CSc1ccc(/C=N/NC(=O)c2cccc(Cl)c2)cc1` reads 96.6% (active); that for `O=C(Nc1cc(-c2nc3ncccc3o2)ccc1Cl)c1ccco1`, 7.89% (inactive); that for `COc1ccc(N2CCN(C(=O)CNC(=O)c3ccc(Br)o3)CC2)cc1`, -1.81% (inactive).

`COCCCNC(=O)COc1cc(C)c(Cl)c(C)c1`: the max response was 5.62% (inactive). For `COc1ccccc1C1=Nc2cccc3cccc(c23)N1`, the max response was -1.72% (inactive). With `CCOc1ccc(NC(=O)N(CCC(C)C)C(C)c2ccco2)cc1` (stereo unspecified) the figure was 8.57% (inactive); with `CC(C)C(=O)Nc1c2c(nn1-c1ccccc1)CSC2`, -1.75% (inactive); with `Cc1ccc(OCc2nc3ccccc3n2C)cc1`, 26.1% (active). In the case of `CNc1[nH]ncc1[N+](=O)[O-]`, the max response is 40.2% (active).

For `COc1cc(SC)ccc1C(=O)N(Cc1ccccc1)c1ccccc1`, the max response was -0.326% (inactive). On to `Fc1ccc(Cn2nnnc2C(c2cccs2)N2CCCCCC2)cc1` (stereo unspecified), for which the max response is 0.541% (inactive).

Consider `CC(=O)c1c(C)[nH]c(C(=O)NCc2ccc(C)cc2)c1C`, for which the max response is 15.3% (inactive).
